# Results published in the supplement of paper PMC11172423.
# A number with no mark means an inactive call.
# Columns and labels:
# [1] = system: Falciformispora senegalensis CBS197.79; assay: growth relative to untreated control; higher = less inhibition, active = 20 or less
# In short: (§1)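 Growth was expressed as metabolic activity relative to the untreated growth control, with both corrected using a blank of medium plus dye. Hyphal fragments of M. mycetomatis MM55 or F. senegalensis CBS197.79 were suspended to 68–72% transmission at 660 nm in colourless RPMI 1640 containing L-glutamine and MOPS. In 96-well plates they were exposed to compound at 100 or 25 µM for 7 days at 37 °C, and viability was read with MTS (2 h, 490 nm) or resazurin (600 nm).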
# [2] = system: Madurella mycetomatis MM55; assay: as above
# In short: as §1
Compound,growth ([1]; 25 µM),growth ([1]; 100 µM),growth ([2]; 25 µM),growth ([2]; 100 µM)
CN1CCC(Oc2nc(Nc3ccccc3)nc3[nH]cc(-c4cnn(C)c4)c23)CC1,89%,79%,,
CCN(CC)Cc1cc(Nc2ccnc3cc(Cl)ccc23)ccc1O,89.8%,88.3%,,
CCOc1ccc(Cc2nccc3cc(OCC)c(OCC)cc23)cc1OCC,108%,105%,,
COc1ccc(-c2nc3c(NCc4ccccc4)nccc3[nH]2)c(OC)c1,63.7%,26.6%,,
CN(C)CCNC(=O)c1ccc(Nc2nccc(-c3ccc(Cl)c(Cl)c3)n2)cc1,24.5%,43.3%,,
FC(F)(F)c1cc(Cl)cc(Nc2nc3cnc(NCC4CC4)nc3n2C2CCNCC2)c1,95%,17.6% (active),,
CC(C)CN(C[C@@H](O)[C@H](Cc1ccccc1)NC(=O)O[C@H]1CO[C@H]2OCC[C@H]21)S(=O)(=O)c1ccc(N)cc1,97.7%,101%,,
COc1ccc2c(c1)c(CC(=O)O)c(C)n2C(=O)c1ccc(Cl)cc1,111%,104%,,
CC[C@@H]([C@H](C)O)n1ncn(-c2ccc(N3CCN(c4ccc(OC[C@@H]5CO[C@@](Cn6cncn6)(c6ccc(F)cc6F)C5)cc4)CC3)cc2)c1=O,25.2%,24.1%,,
OC1(CN2CCC(Oc3cccc(C(F)(F)F)c3)CC2)CCNC1 (centres undefined),98.5%,19.1% (active),,
O=c1[nH]c2ccccc2n1CCCN1CCN(C(c2ccccc2)c2ccccc2)CC1,103%,28.7%,,
Cc1noc(C2CN(C(=O)c3ccc(Nc4nccc(-c5ccc(Cl)cc5)n4)cc3)C2)n1,73.8%,99.2%,,
CCN1CCN(Cc2ccc(Nc3ncc(F)c(-c4cc(F)c5nc(C)n(C(C)C)c5c4)n3)nc2)CC1,101%,105%,,
CCOC(=O)N1CCC(=C2c3ccc(Cl)cc3CCc3cccnc32)CC1,106%,104%,,
O=S(=O)(NCC1(O)CCOc2ccccc21)c1ccccc1F (centres undefined),85.9%,113%,,
C[C@H]1O[C@@H](O[C@H]2[C@@H](O)C[C@H](O[C@H]3[C@@H](O)C[C@H](O[C@H]4CC[C@@]5(C)[C@H](CC[C@@H]6[C@@H]5CC[C@]5(C)[C@@H](C7=CC(=O)OC7)CC[C@]65O)C4)O[C@@H]3C)O[C@@H]2C)C[C@H](O)[C@@H]1O,99.1%,98%,,
COc1cccc2c1C(=O)c1c(O)c3c(c(O)c1C2=O)C[C@@](O)(C(=O)CO)C[C@@H]3O[C@H]1C[C@H](N)[C@H](O)[C@H](C)O1,94.8%,96.3%,,
CCC(C)(C)n1nnnc1C(c1cc2ccc(C)cc2[nH]c1=O)N1CCN(c2ccccc2)CC1 (centres undefined),86%,84.3%,,
COc1cc2c3cc1Oc1c(OC)c(OC)cc4c1[C@@H](Cc1ccc(O)c(c1)Oc1ccc(cc1)C[C@@H]3N(C)CC2)N(C)CC4,99.1%,12.6% (active),,
CC[C@H](Nc1ncnc2[nH]cnc12)c1nc2cccc(F)c2c(=O)n1-c1ccccc1,98%,98.4%,,
Cc1ccc(-c2noc(-c3ccccc3)n2)cc1,90.2%,86.5%,,
Cc1ccc(C(=O)Nc2ccc(CN3CCN(C)CC3)c(C(F)(F)F)c2)cc1C#Cc1cnc2cccnn12,20.7%,-2.57% (active),,
Cc1ccc(-c2c3c(nc4sc(C(=O)Nc5ccc(F)cc5)c(N)c24)CCC3)cc1,81.3%,89.6%,,
CCN1CCN(Cc2ccc(-c3cc4c(N[C@H](C)c5ccccc5)[nH]cnc-4n3)cc2)CC1,78.1%,49.3%,,
CN(C)CCOc1ccc2nc(-c3cccc(OCc4ccccc4)c3)[nH]c2c1C#N,50.2%,11.4% (active),,
C[C@H]1O[C@@H](O[C@H]2[C@@H](O)C[C@H](O[C@H]3[C@@H](O)C[C@H](O[C@H]4CC[C@@]5(C)[C@H](CC[C@@H]6[C@@H]5C[C@@H](O)[C@]5(C)[C@@H](C7=CC(=O)OC7)CC[C@]65O)C4)O[C@@H]3C)O[C@@H]2C)C[C@H](O)[C@@H]1O,99.5%,106%,,
CCCCC(=O)N(Cc1ccc(-c2ccccc2-c2nn[nH]n2)cc1)[C@H](C(=O)O)C(C)C,103%,107%,,

Compound,growth ([1]; 25 µM),growth ([1]; 100 µM),growth ([2]; 25 µM),growth ([2]; 100 µM)
CCOc1ccccc1NC(=O)Cn1c(=O)n(Cc2ccccc2)c(=O)c2c(C)c(C(=O)N(C)C)sc21,92.1%,108%,,
Cc1cc(OCCN2CCOCC2)nn1-c1ccc2ccccc2c1,105%,103%,,
COc1ccc2cc1Oc1ccc(cc1)C[C@H]1c3cc(c(OC)cc3CCN1C)Oc1c(O)c(OC)cc3c1[C@@H](C2)N(C)CC3,100%,19.7% (active),,
CC1(C)CCC(CO)(NC(=O)c2cc3c(F)cc(F)cc3[nH]2)CC1,93.1%,93.5%,,
CCCCN(CCCC)CC(O)c1cc(Cl)cc2c1-c1ccc(Cl)cc1/C2=C/c1ccc(Cl)cc1 (centres undefined),98.7%,96.3%,,
Cc1cnc2nc(NC3COc4ccc(F)cc43)nc(NC3CCC4(CCCC4)CC3)c2c1 (centres undefined),85.8%,95%,,
CC(C)(C)NC(=O)[C@@H]1CN(Cc2cccnc2)CCN1C[C@@H](O)C[C@@H](Cc1ccccc1)C(=O)N[C@H]1c2ccccc2C[C@H]1O,105%,103%,,
CC[C@H](C)[C@H]1O[C@]2(CC[C@@H]1C)C[C@@H]1C[C@@H](C/C=C(\C)[C@@H](O[C@H]3C[C@H](OC)[C@@H](O[C@H]4C[C@H](OC)[C@@H](O)[C@H](C)O4)[C@H](C)O3)[C@@H](C)/C=C/C=C3\CO[C@@H]4[C@H](O)C(C)=C[C@@H](C(=O)O1)[C@]34O)O2,90.2%,91.2%,,
O=C(OI(OC(=O)C(F)(F)F)c1ccccc1)C(F)(F)F,97.9%,93%,,
O=C(CCCN1CCC(O)(c2ccc(Cl)cc2)CC1)c1ccc(F)cc1,103%,14.2% (active),76.2%,4.14% (active)
CC(Nc1ccc2c(c1)OCCCO2)C(=O)Nc1cc(C(F)(F)F)ccc1N1CCOCC1 (centres undefined),87.5%,86.1%,,
C=CCNc1nc(NCC=C)nc(N2CCN(C(c3ccc(F)cc3)c3ccc(F)cc3)CC2)n1,105%,91.3%,,
CC(C)OC(=O)[C@H](C)N[P@](=O)(OC[C@H]1O[C@@H](n2ccc(=O)[nH]c2=O)[C@](C)(F)[C@@H]1O)Oc1ccccc1,112%,108%,,
Cc1cccc(Nc2nccc(-c3cccc(C#N)c3)n2)c1,80.6%,89.8%,84.1%,49.1%
C[C@@H]1CCCN1CCc1cc2cc(-c3ccc(C#N)cc3)ccc2o1,98.4%,17.8% (active),,
CO[C@H]1C[C@@H]2CC[C@@H](C)[C@@](O)(O2)C(=O)C(=O)N2CCCC[C@H]2C(=O)O[C@H]([C@H](C)C[C@@H]2CC[C@@H](O)[C@H](OC)C2)CC(=O)[C@H](C)/C=C(\C)[C@@H](O)[C@@H](OC)C(=O)[C@H](C)C[C@H](C)/C=C/C=C/C=C/1C,103%,105%,,
CCCCOC(=O)c1c(C)cnc2ccccc12,90.5%,98.7%,86.7%,141%
Cc1c[nH]c(-c2cccc(C(=O)NC3CCC(CCN4CCc5ccc(C#N)cc5CC4)CC3)c2)n1 (centres undefined),74.1%,92.9%,38.2%,88.4%
Cn1cc(CN2CCc3c(c(C(=O)NCc4nccs4)nn3Cc3ccccc3)C2)c2ccccc21,89.7%,101%,,
CC(C)Nc1ncc2nc(Nc3cc(C(F)(F)F)cc(C(F)(F)F)c3)n(C3CCNCC3)c2n1,104%,107%,104%,64.5%
Cn1nc(C(=O)Nc2ccc(F)c(Cl)c2)c2c1-c1ccccc1S(=O)(=O)C2,99.8%,117%,86.8%,104%
FC(F)(F)c1ccnc(Nc2cn3cc(-c4ccc(N5CCOCC5)nc4)ccc3n2)n1,91.1%,92.1%,,
CC(C)n1ncc2c(C(=O)N3CCCc4ccccc43)cc(-c3ccccc3)nc21,82.5%,89.8%,71.5%,59.8%
C[C@@H](O[C@H]1OCCN(Cc2n[nH]c(O)n2)[C@H]1c1ccc(F)cc1)c1cc(C(F)(F)F)cc(C(F)(F)F)c1,104%,103%,89.8%,5.09% (active)
CC(C)Nc1ncc2nc(Nc3cc(F)cc(Cl)c3)n(C3CCNCC3)c2n1,101%,99.6%,,
CCc1ccc2c(c1O)CCN(C)C2Cc1ccccc1Cl (centres undefined),78.3%,27.8%,21.4%,6.23% (active)
